We go through three molecules from PubChem BioAssay (EPA / NIEHS).

The nature of experiment [1]: ATG_CRE_CIS: Attagene CIS-FACTORIAL HepG2 Assay for human cAMP Responsive Element (CRE) binding protein 3 (AID 2282926). Particulars: HepG2 CRE cis-reporter, Attagene multiplexed mRNA; actives raise or lower the signal. The method, boiled down:
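Capillary electrophoresis of 6-FAM-labelled, HpaI-digested PCR products quantified reporter transcripts. These came from HepG2 transiently transfected with cis-element reporters and exposed to test chemicals for 24 hours, with DMSO defining baseline activity.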

Experiment [2] concerns the target CCAAT/enhancer-binding protein beta (Homo sapiens) (UniProt P17676). The experiment in a line: ATG_C_EBP_CIS: Attagene CIS-FACTORIAL HepG2 Assay for human CCAAT/Enhancer Binding Protein (C/EBP) beta (AID 2282927). Particulars: HepG2 Attagene cis-factorial transcription factor reporter; actives raise or lower the signal. The method, boiled down:
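Endogenous transcription factor activity in human liver HepG2 cells is inferred from induction of a CEBPB-linked reporter mRNA. Exposure lasts 24 h; activity is fitted in both directions relative to DMSO.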

The nature of experiment [3]: ATG_CMV_CIS: Attagene CIS-FACTORIAL HepG2 Assay for human CMV (Internal Marker) (AID 2282928).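 Note: endpoint acts as a background internal control marker rather than a target.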 Particulars: HepG2 CMV promoter reporter, transcription factor profiling; actives raise or lower the signal. The method, boiled down: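 24 h chemical treatment, HepG2 with transient multi-reporter transfection; RNA → oligo(dT) RT → PCR → 6-FAM extension → HpaI digest → CE fluorescence. Bidirectional fit, DMSO negative control.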

Experiment [4] in a line: ATG_DR4_LXR_CIS: Attagene CIS-FACTORIAL HepG2 Assay for human Liver X Receptor (LXR), DR4 submotif (AID 2282929). Particulars: HepG2 Attagene DR4 cis-reporter, mRNA transcription; actives raise or lower the signal. An outline of the steps: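 Cells were transfected with multiple reporter transcription units, exposed to chemicals for 24 hours, then lysed for RNA. Reporter mRNA induction was measured by RT-PCR with capillary electrophoresis detection and fitted in both directions relative to DMSO.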

Experiment [5] concerns the target Aryl hydrocarbon receptor (Homo sapiens) (UniProt P35869). The experiment in a line: ATG_Ahr_CIS: Attagene CIS-FACTORIAL HepG2 Assay for human Aryl Hydrocarbon Receptor (Ahr) (AID 2282930). Particulars: HepG2 AhR cis-factorial reporter transcription; actives raise or lower the signal. The method, boiled down:
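Transient MRTU transfection of HepG2 → 24 h compound exposure → total RNA, oligo(dT) RT → PCR, 6-FAM extension, HpaI cut → CE fluorescence. DMSO = baseline; bidirectional curve fit.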

Experiment [6] can be described thus: ATG_AP_1_CIS: Attagene CIS-FACTORIAL HepG2 Assay for human Activator Protein 1 (AP-1) (AID 2282931). Particulars: HepG2 Attagene cis-factorial AP-1 reporter mRNA; actives raise or lower the signal. The method, boiled down: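 Endogenous transcription-factor activity in human HepG2 liver cells is read through a cis-promoter reporter transcript, sampled 24 h after dosing. Detection uses RT-PCR with capillary electrophoresis; values come from bidirectional fitting relative to DMSO.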

Experiment [7] can be described thus: ATG_AP_2_CIS: Attagene CIS-FACTORIAL HepG2 Assay for human Activator Protein 2 (AP-2) (AID 2282932). Particulars: HepG2 AP-2 cis-reporter, Attagene transcription factor profiling; actives raise or lower the signal. An outline of the steps:
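Transiently transfected HepG2 cells are exposed to chemical for 24 h. Reporter transcripts are then measured as fluorescence following RT-PCR and capillary separation, and gain- or loss-of-signal is fitted relative to DMSO.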

A short description of experiment [8]: ATG_BRE_CIS: Attagene CIS-FACTORIAL HepG2 Assay for human Bone Morphogenetic Protein (BMP) Response Element (BRE) (AID 2282933). Particulars: HepG2 BMP response element reporter, Attagene transcription factor profiling; actives raise or lower the signal. The method, boiled down: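 Fluorescence-labelled reporter cDNA fragments, separated by capillary electrophoresis, gave the signal for this component of a 52-readout multiplex. HepG2 cells were transfected, exposed to chemicals for 24 h, and compared with DMSO using bidirectional fitting.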

The target in experiment [9] is Transcription factor E2F1 (Homo sapiens) (UniProt Q01094). The experiment in a line: ATG_E2F_CIS: Attagene CIS-FACTORIAL HepG2 Assay for human E2F Transcription Factor 1 (AID 2282935). Particulars: HepG2 Attagene cis-reporter, E2F reporter RNA transcripts; actives raise or lower the signal. An outline of the steps: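 Fluorescent RT-PCR products, digested with HpaI for 2 h at 37 C, are separated by capillary electrophoresis. Source RNA comes from transfected HepG2 cultures treated for 24 h.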
Sequence of Transcription factor E2F1 (Homo sapiens) (Q01094 whole entry, looked up): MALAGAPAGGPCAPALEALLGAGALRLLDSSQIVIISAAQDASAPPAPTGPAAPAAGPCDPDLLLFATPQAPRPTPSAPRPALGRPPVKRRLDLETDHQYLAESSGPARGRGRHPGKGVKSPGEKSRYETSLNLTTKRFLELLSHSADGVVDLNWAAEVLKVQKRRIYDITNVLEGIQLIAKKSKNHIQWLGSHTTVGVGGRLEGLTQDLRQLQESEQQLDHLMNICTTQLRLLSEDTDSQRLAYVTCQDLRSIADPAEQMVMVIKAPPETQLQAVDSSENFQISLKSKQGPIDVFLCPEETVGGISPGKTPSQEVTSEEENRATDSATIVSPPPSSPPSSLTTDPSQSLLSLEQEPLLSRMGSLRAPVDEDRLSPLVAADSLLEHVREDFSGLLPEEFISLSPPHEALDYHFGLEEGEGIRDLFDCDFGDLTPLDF

Experiment [10] in a line: ATG_E_Box_CIS: Attagene CIS-FACTORIAL HepG2 Assay for human Enhancer Box (E-box) (AID 2282936). Particulars: HepG2 E-box cis-reporter transcription, actives raise or lower the signal. An outline of the steps: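 Fluorescent reporter fragments separated by capillary electrophoresis gave the signal; mRNA came from HepG2 cells transfected with cis-element reporters and treated 24 h. Curves fitted bidirectionally relative to DMSO controls.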

A short description of experiment [11]: ATG_M_61_CIS: Attagene CIS-FACTORIAL HepG2 Assay for M61 Transcription Factor (Internal Marker) (AID 2282937). Particulars: HepG2 Attagene CIS-FACTORIAL M61 internal marker reporter; actives raise or lower the signal. The method, boiled down:
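Cells were transfected with reporter units under cis-regulatory promoters, treated with chemicals for 24 h, then lysed for RNA. Reporter transcripts were quantified by RT-PCR and capillary electrophoresis, and activity was fitted bidirectionally against DMSO.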

Experiment [12] in a line: ATG_EGR_CIS: Attagene CIS-FACTORIAL HepG2 Assay for human Early Growth Response 1 (EGR1) (AID 2282938). Particulars: HepG2 Attagene CIS-FACTORIAL EGR reporter mRNA; actives raise or lower the signal. The method, boiled down:
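Endogenous TF activity in HepG2 liver cells was gauged through cis-promoter reporter constructs transiently transfected. After 24 h dosing, reporter mRNA was quantified by RT-PCR and capillary electrophoresis, and curves fitted in both directions versus DMSO.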

The nature of experiment [13]: ATG_M_19_CIS: Attagene CIS-FACTORIAL HepG2 Assay for M19 Transcription Factor (Internal Marker) (AID 2282939). Particulars: HepG2 Attagene CIS-FACTORIAL M19 internal marker reporter; actives raise or lower the signal. An outline of the steps:
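HepG2, MRTU transient transfection, 24 h dosing. Total RNA → RT-PCR → 6-FAM primer extension → HpaI digest → CE fluorescence. Bidirectional curve fit, DMSO negative control.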

The nature of experiment [14]: ATG_ERE_CIS: Attagene CIS-FACTORIAL HepG2 Assay for Estrogen Response Element (ERE) (AID 2282940). Particulars: HepG2 ERE cis-reporter, Attagene RNA transcript; actives raise or lower the signal. An outline of the steps:
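After a 24 h chemical treatment, RNA from reporter-transfected HepG2 cells is reverse-transcribed, PCR-amplified and fluorescently labelled. Fragments separated by capillary electrophoresis give reporter signal; DMSO serves as negative control.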

The nature of experiment [15]: ATG_Ets_CIS: Attagene CIS-FACTORIAL HepG2 Assay for human Erythroblast Transformation Specific (ETS) (AID 2282941). Particulars: HepG2 ETS cis-reporter transcription, actives raise or lower the signal. The method, boiled down: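 Cis-regulated reporter mRNA induction in HepG2 (transient transfection), 24 h exposure, RT-PCR plus capillary electrophoresis detection; DMSO serves as negative control and baseline.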

Experiment [16] concerns the target Hepatocyte nuclear factor 3-beta (Homo sapiens) (UniProt Q9Y261). The experiment in a line: ATG_FoxA2_CIS: Attagene CIS-FACTORIAL HepG2 Assay for human Forkhead box A2 (FOXA2) (AID 2282942). Particulars: HepG2 cis-reporter transcription factor activity, 24 h; actives raise or lower the signal. An outline of the steps: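 Endogenous transcription factor activity was read in HepG2 cells carrying transiently transfected cis-promoter reporter units. After 24 h dosing, reporter mRNA was quantified by RT-PCR and capillary electrophoresis, and values fitted bidirectionally versus DMSO.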

Experiment [17] can be described thus: ATG_FoxO_CIS: Attagene CIS-FACTORIAL HepG2 Assay for human Forkhead box O (FoxO) (AID 2282943). Particulars: HepG2 Attagene cis-reporter, FoxO element, mRNA; actives raise or lower the signal. The method, boiled down:
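HepG2, transient MRTU transfection (cis element, endogenous TFs). Dose 24 h. TriZol RNA → oligo(dT) RT → PCR → 6-FAM primer extension → HpaI cut → CE. Gain/loss vs DMSO.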

The nature of experiment [18]: ATG_GATA_CIS: Attagene CIS-FACTORIAL HepG2 Assay for human GATA Binding Protein (AID 2282944). Particulars: HepG2 GATA cis-element reporter, Attagene multiplex mRNA; actives raise or lower the signal. An outline of the steps:
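Cells: HepG2, transiently transfected with cis-regulated reporter transcription units. Exposure: 24 h. Detection: RT-PCR plus capillary electrophoresis of FAM-labeled fragments. Analysis: bidirectional, DMSO as baseline.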

Experiment [19] is described as follows: ATG_GLI_CIS: Attagene CIS-FACTORIAL HepG2 Assay for human Zinc Finger Protein GLI1 (AID 2282945). Particulars: HepG2, Attagene cis-factorial reporter mRNA, GLI element; actives raise or lower the signal. An outline of the steps:
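Bidirectional curve fits relative to DMSO, using reporter mRNA levels from RT-PCR plus capillary electrophoresis. Cells were HepG2 transiently carrying cis-regulated reporter constructs, harvested 24 h after dosing.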

Experiment [20] concerns the target Bile acid receptor (Homo sapiens) (UniProt Q96RI1). The experiment in a line: ATG_IR1_CIS: Attagene CIS-FACTORIAL HepG2 Assay for human Nuclear Receptor Subfamily 1 Group H Member 4 (NR1H4), IR1 submotif (AID 2282946). Particulars: IR1 reporter transcription, actives raise or lower the signal. The method, boiled down:
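HepG2 cells transiently transfected with multiplexed cis-element reporter units read endogenous transcription factor activity. After 24 h compound exposure, reporter mRNA was quantified by RT-PCR, fluorescent labelling, HpaI digestion and capillary electrophoresis; bidirectional fitting versus DMSO baseline.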

Active and inactive are the calls of the source. Rule for the calls: active = hit-call score of the fitted dose curve at least 0.9, where 1 is the maximum; inactive = score below 0.9.

Sequence of Aryl hydrocarbon receptor (Homo sapiens) (P35869 whole entry, looked up): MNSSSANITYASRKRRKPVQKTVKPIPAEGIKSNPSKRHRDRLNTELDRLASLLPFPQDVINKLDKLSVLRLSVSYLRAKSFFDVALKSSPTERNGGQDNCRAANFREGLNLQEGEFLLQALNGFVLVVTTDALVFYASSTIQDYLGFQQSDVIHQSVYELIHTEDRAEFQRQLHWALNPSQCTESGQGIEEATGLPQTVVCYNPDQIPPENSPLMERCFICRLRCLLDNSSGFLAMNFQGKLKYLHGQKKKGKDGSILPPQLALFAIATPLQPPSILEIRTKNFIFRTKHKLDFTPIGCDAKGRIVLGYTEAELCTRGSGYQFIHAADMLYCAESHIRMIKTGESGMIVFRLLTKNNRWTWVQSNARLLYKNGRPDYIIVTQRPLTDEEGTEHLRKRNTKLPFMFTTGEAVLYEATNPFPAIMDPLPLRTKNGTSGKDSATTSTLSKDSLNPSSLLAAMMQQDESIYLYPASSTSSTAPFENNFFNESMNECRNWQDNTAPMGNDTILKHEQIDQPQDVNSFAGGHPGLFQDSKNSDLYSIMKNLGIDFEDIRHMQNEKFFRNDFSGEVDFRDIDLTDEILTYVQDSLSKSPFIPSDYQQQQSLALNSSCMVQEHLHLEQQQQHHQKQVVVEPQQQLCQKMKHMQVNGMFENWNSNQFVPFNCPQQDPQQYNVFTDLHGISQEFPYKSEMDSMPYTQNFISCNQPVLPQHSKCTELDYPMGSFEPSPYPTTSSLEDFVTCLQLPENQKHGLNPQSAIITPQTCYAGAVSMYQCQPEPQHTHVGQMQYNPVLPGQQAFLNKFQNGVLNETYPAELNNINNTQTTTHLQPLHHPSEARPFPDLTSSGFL
Sequence of CCAAT/enhancer-binding protein beta (Homo sapiens) (P17676 whole entry, looked up): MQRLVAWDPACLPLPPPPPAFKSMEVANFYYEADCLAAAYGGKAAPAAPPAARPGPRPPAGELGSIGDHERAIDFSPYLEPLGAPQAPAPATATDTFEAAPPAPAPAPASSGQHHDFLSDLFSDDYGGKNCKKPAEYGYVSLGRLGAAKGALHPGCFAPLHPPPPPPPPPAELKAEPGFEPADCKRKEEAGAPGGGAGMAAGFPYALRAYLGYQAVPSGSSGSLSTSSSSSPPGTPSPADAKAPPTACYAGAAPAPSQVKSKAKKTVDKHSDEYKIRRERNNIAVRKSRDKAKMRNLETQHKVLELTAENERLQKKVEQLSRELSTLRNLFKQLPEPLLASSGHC
Sequence of Hepatocyte nuclear factor 3-beta (Homo sapiens) (Q9Y261 whole entry, looked up): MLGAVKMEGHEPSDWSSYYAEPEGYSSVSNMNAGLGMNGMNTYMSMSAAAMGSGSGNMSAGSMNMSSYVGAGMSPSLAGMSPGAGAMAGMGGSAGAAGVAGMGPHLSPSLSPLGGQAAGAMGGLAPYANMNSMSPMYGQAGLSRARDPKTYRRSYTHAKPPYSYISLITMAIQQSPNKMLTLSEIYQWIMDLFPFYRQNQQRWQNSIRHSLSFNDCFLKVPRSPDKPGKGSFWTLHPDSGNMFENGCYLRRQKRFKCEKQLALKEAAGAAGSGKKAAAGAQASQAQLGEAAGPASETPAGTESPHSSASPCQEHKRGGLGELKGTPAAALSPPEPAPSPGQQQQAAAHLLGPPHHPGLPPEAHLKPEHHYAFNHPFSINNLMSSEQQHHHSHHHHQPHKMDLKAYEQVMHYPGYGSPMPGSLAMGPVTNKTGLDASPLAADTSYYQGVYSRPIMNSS
Sequence of Bile acid receptor (Homo sapiens) (Q96RI1 whole entry, looked up): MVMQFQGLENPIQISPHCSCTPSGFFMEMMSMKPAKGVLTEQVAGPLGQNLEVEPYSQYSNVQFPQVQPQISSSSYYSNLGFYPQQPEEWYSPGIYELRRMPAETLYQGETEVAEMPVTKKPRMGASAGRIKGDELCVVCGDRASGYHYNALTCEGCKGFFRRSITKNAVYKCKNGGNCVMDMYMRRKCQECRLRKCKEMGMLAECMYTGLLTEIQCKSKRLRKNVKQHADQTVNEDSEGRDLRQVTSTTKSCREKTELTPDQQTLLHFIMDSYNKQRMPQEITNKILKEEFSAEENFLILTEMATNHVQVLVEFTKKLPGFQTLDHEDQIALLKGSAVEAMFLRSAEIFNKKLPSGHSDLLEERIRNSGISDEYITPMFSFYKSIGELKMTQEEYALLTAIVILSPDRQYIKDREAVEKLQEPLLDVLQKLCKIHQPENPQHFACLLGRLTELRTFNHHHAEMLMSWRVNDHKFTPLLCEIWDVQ

As a reminder, the AC50 is the concentration giving half of the maximal activity seen. For `O=C(N[C@@H](c1ccccc1)[C@@H]1CCCCN1)c1cccc(C(F)(F)F)c1Cl`, the AC50 in [1] was 25.4 µM (active); in experiment [3] it was 12.1 µM (active); in experiment [6], 9.01 µM (active); in experiment [7] it was 33 µM (active); in [12] it was 25.7 µM (active); in [15], 33 µM (active). Further, in experiment [19], the AC50 is 55.9 µM (active). Further, the outcome in [2], in experiment [4], in [5], in [8], in experiment [9] and in experiment [10] was inactive. The call in experiment [11], in experiment [13], in experiment [14], in [16], in experiment [17] and in [18] was inactive. In [20], the call was inactive.

For the molecule `CC(=O)OCC(COC(C)=O)OC(C)=O`, the molecule was called inactive in experiment [1], in experiment [2], in experiment [3], in [4], in [5] and in [6]. Besides, the outcome in [7], in [8], in [9], in experiment [10], in [11] and in experiment [12] was inactive. The molecule was called inactive in [13], in [15], in experiment [16], in experiment [17], in experiment [18] and in [19].

`O=C1c2c(O)cccc2Cc2cccc(O)c21`: the call in experiment [1], in experiment [2], in [3], in [4], in experiment [6] and in experiment [7] was inactive. Besides, the molecule was classed as inactive in [8], in experiment [9], in experiment [10], in [11], in experiment [12] and in [13]. Also, the molecule was called inactive in [15], in [16], in [17], in [18], in [19] and in experiment [20]. Further, the AC50 in [5] was 61.7 µM (active).
